# Test results: PubChem BioAssay (Tox21)
# Records with an inconclusive call do not appear. A number with no mark means an inactive call. Calls of active or inactive are those of the source. Calls come from the whole dose curve; as a rule, active = well fitted inhibition curve with a large enough effect in the repeat runs; inconclusive = weak or mixed curves; inactive = no such curve, though single readings can be large or run the other way.
# Target: Estrogen receptor (Homo sapiens) (UniProt P03372)
# Test: qHTS assay to identify small molecule antagonists of the estrogen receptor alpha (ER-alpha) signaling pathway using the BG1 cell line in the presence of 0.1 nM 17-beta-estradiol (AID 1259244); note: nearly all actives have a fitted effect of over 50% in size
# Conditions: VM7Luc4E2 (BG1) ERE-luciferase, antagonist mode, 0.1 nM E2, 22 h; series mostly up to 92.4 µM; activity change, negative = inhibition: at the top concentration
# Excerpt: National Center for Advancing Translational Sciences [NCATS]
# NIH Chemical Genomics Center [NCGC]
# U.S. Environmental Protection Agency [EPA]
# National Institutes of Environmental Health Sciences [NIEHS]
# National Toxicology Program [NTP]
# U.S. Food and Drug Administration [FDA]
# Estrogen receptor (ER), a member of the nuclear hormone receptor plays an important role in development, metabolic homeostasis and reproduction. Two subtypes of ER, ER-alpha and ER-beta, have similar expression patterns with some uniqueness in both types. Endocrine disrupting chemicals (EDCs) and their interactions with steroid hormone receptors like ER causes disruption of normal endocrine function. Therefore, it is important to understand the effect of environmental chemicals in ER signaling pathway. For identifying ER antagonists, VM7Luc4E2 cell line was used to screen against Tox21 compound libraries.
# VM7Luc4E2 cell line (provided by Denison MS, University of California) endogenously express full-length ER-alpha and is stably transfected with a plasmid containing four estrogen responsive elements (ERE) upstream of a luciferase reporter gene. The current screening for identification of ER-alpha inhibitors against Tox21 compound libraries used lower concentration (0.1 nM) of 17beta-Estradiol as a stimulator.
# Tox21 Assay Protocol Summary:
# VM7Luc4E2 cells were cultured in phenol red free assay medium containing 10% charcoal stripped FBS for 5 days prior to the assay. The cells were dispensed at 4,000 cells/well in 4 uL of assay medium into white wall/solid-bottom 1536-well plates (Corning Life Sciences, Corning, NY) using a Multidrop Combi (ThermoFisher Scientific, Waltham, MA) dispenser. After the assay plates were incubated at 37C and 5% CO2 for 24 hr, 23 nL of compounds dissolved in DMSO, positive controls or DMSO only was transferred to the assay plates by a Pintool station (Kalypsys, San Diego, CA). The transfer of compounds was followed by the addition of 1 uL of 0.1 nM (final concentration) agonist (17beta-Estradiol)/assay medium using a Flying Reagent Dispenser (FRD, Aurora Discovery, San Diego, CA). The plates were incubated at 37C and 5% CO2 for 22 hr. For luciferase reporter gene assay, 4 uL of ONE-Glo reagent (Promega Corporation, Madison, WI) was added to each well using the FRD and after 30 min incubation at room temperature luminescence intensity was measured using ViewLux plate reader (PerkinElmer, Shelton, CT).
# % is set by controls: 0 for no effect and ±100 for the full control effect; potency is the fitted concentration of half-maximal effect.
# Chain of Estrogen receptor (Homo sapiens) (P03372 whole entry, looked up): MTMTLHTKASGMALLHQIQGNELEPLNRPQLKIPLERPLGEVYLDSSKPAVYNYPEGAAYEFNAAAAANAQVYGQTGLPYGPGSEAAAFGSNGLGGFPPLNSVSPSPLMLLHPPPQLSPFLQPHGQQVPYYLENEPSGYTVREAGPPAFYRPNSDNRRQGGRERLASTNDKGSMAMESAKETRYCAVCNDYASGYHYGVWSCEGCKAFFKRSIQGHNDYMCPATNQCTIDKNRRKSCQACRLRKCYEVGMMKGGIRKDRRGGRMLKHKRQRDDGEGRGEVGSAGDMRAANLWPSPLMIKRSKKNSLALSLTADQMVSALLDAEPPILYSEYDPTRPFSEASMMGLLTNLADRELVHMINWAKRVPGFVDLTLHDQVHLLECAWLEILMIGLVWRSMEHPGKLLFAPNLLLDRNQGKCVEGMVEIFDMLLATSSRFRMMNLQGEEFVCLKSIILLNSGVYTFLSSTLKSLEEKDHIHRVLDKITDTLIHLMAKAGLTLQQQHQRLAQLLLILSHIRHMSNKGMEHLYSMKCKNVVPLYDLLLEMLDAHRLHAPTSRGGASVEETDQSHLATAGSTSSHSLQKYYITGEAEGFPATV
SMILES,"activity change, negative = inhibition",Potency
O=c1[nH]c2cc(C(F)(F)F)c(N3CCOCC3)cc2n(CP(=O)(O)O)c1=O,-3.45% [at 42.5 µM],–
CC(C)(C(=O)c1cccnc1)c1cccnc1,0.475% [at 42.5 µM],–
CN=C(N)NC(=O)Nc1c(C)cccc1C,5.95% [at 42.5 µM],–
CCOC(=O)Oc1ccc(CCNC(=O)[C@H](CCSC)NC(C)=O)cc1OC(=O)OCC,-7.03% [at 42.5 µM],–
COc1cc(NCc2ccc3nc(N)nc(N)c3c2C)cc(OC)c1OC,-32.1% [at 42.5 µM],–
CC1C(C)(C)C2=C(C(=O)CCC2)C1(C)C (stereo not given),3.34%,–
Cc1ccc(NC(=O)N(C)C)cc1NC(=O)N(C)C,0.19%,–
CNC1CCCN(c2c(F)cc3c(=O)c(C(=O)O)cn(C4CC4)c3c2OC)C1 (stereo not given),-0.354% [at 42.5 µM],–
O=NN(CCCl)C(=O)NCCCl,-1.29% [at 42.5 µM],–
ClC1=C(Cl)C1(Cl)Cl,2%,–
COc1ccc(C2C(=O)c3ccccc3C2=O)cc1,7.92% [at 42.5 µM],–
CC(C)(C)S,-9.05%,–
CCOC(=O)N1CCC(Nc2ccc(Cl)cc2N)CC1,-26.6% [at 42.5 µM],–
CS(=O)(=O)c1ccc([C@@H](C[C@H]2CCC(=O)C2)C(=O)Nc2cnccn2)cc1Cl,9.64%,–
O=C1[C@@H]2[C@H]3CC[C@H](C3)[C@@H]2C(=O)N1CCCCN1CCN(c2ncccn2)CC1,5.16% [at 42.5 µM],–
COc1cc(OC)c2ccc(=O)oc2c1,-13.5%,–
CNc1c2c(nn1C)CCCC2,-9.79% [at 42.5 µM],–
COC1CCC=CO1 (stereo not given),0%,–
Oc1ccc2c(c1)Cc1ccccc1-2,21.9%,–
COc1cc(S(=O)(=O)Nc2ccccc2)c(OC)cc1N,-9.95%,–

SMILES,"activity change, negative = inhibition",Potency
CCCCC[C@H](O)/C=C/[C@H]1[C@H](O)CC(=O)[C@@H]1C/C=C\CCCC(=O)O,19.6% [at 42.5 µM],–
CCCCCCC(O)CCOC(C)=O (stereo not given),0.0153% [at 240 µM],–
CC[C@H]1OC(=O)[C@H](C)[C@@H](O[C@H]2C[C@@](C)(OC)[C@@H](O)[C@H](C)O2)[C@H](C)[C@@H](O[C@@H]2O[C@H](C)C[C@H](N(C)C)[C@H]2O)[C@](C)(O)C[C@@H](C)CN(C)[C@H](C)[C@@H](O)[C@]1(C)O,0.0242% [at 42.5 µM],–
Nc1cccc2c(N)cccc12,–,20.5 µM (active)
CCN(CC)c1cccc(O)c1,3.85%,–
CC(=O)NNC(C)=O,8.35%,–
O=C(NC(Cc1cc(=O)[nH]c2ccccc12)C(=O)O)c1ccc(Cl)cc1 (stereo not given),0.108% [at 42.5 µM],–
CCCCCCCCCCCSCC(=O)O,–,54.5 µM (active)
C=CCOC(=O)COCCC(C)C,-14.4%,–
O=C(O)c1cccc(C[C@@H]2COc3ccc(OCc4nc5cc(F)ccc5s4)cc3[C@@H]2O)c1,0.589%,–
CCOC(=O)c1ccc(NC(=O)CN2CCCCC2)cc1,43.5% [at 42.5 µM],–
CN(C)CC/C=C1\c2ccccc2Sc2ccc(Cl)cc21,-17.4% [at 42.5 µM],–
CC(C)c1ccc(C#N)cc1,-4.05%,–
CC1=C2[C@@H]([C@H](C)CC[C@H]2/C=C(\C)C(=O)O)[C@H](O)C1,-0.681%,–
N[C@@H](Cc1cc(I)c(O)c(I)c1)C(=O)O,-0.945% [at 42.5 µM],–
CC(C)CC(O)CC(C)C,10.9%,–
CC(C)(C)C(O)/C=C/c1ccc2c(c1)OCO2 (stereo not given),10.6% [at 42.5 µM],–
CCOC(=O)C(C)O (stereo not given),0%,–
COC(OC)OC,-9.38%,–
CCCCC(CC)COS(=O)(=O)O (stereo not given),5.64%,–
